Assay results from PubChem BioAssay (NCATS).
Results filed as inconclusive are left out. Calls of active or inactive are those of the source. Unless noted, calls follow the shape of the dose curve; as a rule, active = well fitted curve in the direction sought with a large enough effect; inconclusive = small, poorly fitted or top-dose-only effect, or another doubt; inactive = no such curve, though single readings can be large; an effect the other way counts as inactive or inconclusive.

Columns and labels:
[1] = test system: NIH3T3; assay: qHTS assay to identify novel small-molecules to repurpose for Merkel cell carcinoma treatment (AID 1296009); details: MCC and control cell lines, CellTiter-Glo viability, 72 h; at 44.8 µM (top of the series) unless noted; also: nearly all actives have a fitted effect of over 60% in size; also: potency is read from the fitted curve at half-maximal effect
In short: (§1)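 Cell viability, measured as CellTiter-Glo luminescence, was normalized between DMSO and no-cell wells. The cells had been exposed to 8- or 11-point compound dilutions for 72 hr at 37 degree celsius.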

[2] = test system: UISO; assay: as above; details: MCC and control cell lines, CellTiter-Glo viability, 72 h; series mostly up to 46 µM
In short: as §1

[3] = test system: WaGa; assay: as above; details: MCC and control cell lines, CellTiter-Glo viability, 72 h; series mostly up to 46 µM
In short: as §1

[4] = test system: C33A; assay: Primary qHTS to identify gynecologic anti-cancer compounds using libraries of approved drugs and bioactive compounds (AID 1345084); details: Gynecologic cancer cell panel viability, ATPlite luminescence, 48 h; series mostly up to 57.5 µM; also: % is scaled to controls: 0 for no effect and ±100 for the full control effect; nearly all actives have a fitted effect of over 55% in size
In short: (§2)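 Luminescence from the ATPlite ATP-monitoring reagent indicates viable cell number; lower signal means cytotoxicity. Cells received compound 16 h after seeding and were exposed for 48 h across five concentrations.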

[5] = test system: CAOV3; assay: as above; details: Gynecologic cancer cell panel viability, ATPlite luminescence, 48 h; series mostly up to 57.5 µM
In short: as §2

[6] = test system: CASKI; assay: as above; details: Gynecologic cancer cell panel viability, ATPlite luminescence, 48 h; series mostly up to 57.5 µM
In short: as §2

[7] = test system: Es-2; assay: as above; details: Gynecologic cancer cell panel viability, ATPlite luminescence, 48 h; series mostly up to 57.5 µM
In short: as §2

[8] = test system: HeLa; assay: as above; details: Gynecologic cancer cell panel viability, ATPlite luminescence, 48 h; series mostly up to 57.5 µM
In short: as §2

[9] = test system: Hek293T; assay: as above; details: Gynecologic cancer cell panel viability, ATPlite luminescence, 48 h, control line for the selectivity index; series mostly up to 57.5 µM
In short: as §2

[10] = test system: JEG-3; assay: as above; details: Gynecologic cancer cell panel viability, ATPlite luminescence, 48 h; series mostly up to 57.5 µM
In short: as §2

[11] = test system: OV90; assay: as above; details: Gynecologic cancer cell panel viability, ATPlite luminescence, 48 h; series mostly up to 57.5 µM
In short: as §2

[12] = test system: PA-1; assay: as above; details: Gynecologic cancer cell panel viability, ATPlite luminescence, 48 h; series mostly up to 57.5 µM
In short: as §2

[13] = test system: SKOV3; assay: as above; details: Gynecologic cancer cell panel viability, ATPlite luminescence, 48 h; series mostly up to 57.5 µM
In short: as §2

[14] = test system: Tov-21-G; assay: as above; details: Gynecologic cancer cell panel viability, ATPlite luminescence, 48 h; series mostly up to 57.5 µM
In short: as §2

[15] = test system: Tov112D; assay: as above; details: Gynecologic cancer cell panel viability, ATPlite luminescence, 48 h; series mostly up to 57.5 µM
In short: as §2

[16] = Drug repurposing screens with cells derived from glioblastoma tumor samples (AID 1345199); details: GBM patient neurospheres viability, ATP luminescence, 48 h; also: nearly all actives have a fitted effect of over 40% in size; also: potency is read from the fitted curve at half-maximal effect; as to activity, negative = cell killing: % is scaled to controls: 0 for no effect and ±100 for the full control effect
In short: (§3)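 Primary testing used CD133+ neurospheres from four GBM patients, seven concentrations, 48 h exposure and ATP-based viability; confirmation added three slower-growing patient lines.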

[17] = target: Nuclear receptor subfamily 1 group I member 2 (Rattus norvegicus) (UniProt Q9R1A7); assay: qHTS assay for small molecule activators of the rat pregnane X receptor (rPXR) signaling pathway (AID 651751; call rule not given here; also: 0% is about no effect); details: rPXR reporter cells, luciferase (One-Glo), 24 h
Sequence of Nuclear receptor subfamily 1 group I member 2 (Rattus norvegicus) (Q9R1A7 whole entry, looked up): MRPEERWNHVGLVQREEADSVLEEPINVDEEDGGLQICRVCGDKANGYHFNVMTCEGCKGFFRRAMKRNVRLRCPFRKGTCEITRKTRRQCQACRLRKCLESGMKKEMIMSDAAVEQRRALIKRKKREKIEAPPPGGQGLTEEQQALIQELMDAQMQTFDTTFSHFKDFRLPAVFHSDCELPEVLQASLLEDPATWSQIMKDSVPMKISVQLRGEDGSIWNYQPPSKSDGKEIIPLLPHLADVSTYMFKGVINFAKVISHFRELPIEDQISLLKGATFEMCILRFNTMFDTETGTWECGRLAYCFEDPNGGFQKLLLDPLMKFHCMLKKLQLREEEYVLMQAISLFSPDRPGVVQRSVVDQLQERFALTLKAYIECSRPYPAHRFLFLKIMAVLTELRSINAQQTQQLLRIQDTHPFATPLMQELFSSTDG

[18] = qHTS assay for small molecule activators of the human pregnane X receptor (PXR) signaling pathway (AID 720659; call rule not given here; also: 0% is about no effect)
[19] = test system: astro; assay: Drug repurposing screens with cells derived from glioblastoma tumor samples (AID 1345199); details: viability, ATP luminescence, 48 h; series mostly up to 45.9 µM; also: nearly all actives have a fitted effect of over 40% in size; also: potency is read from the fitted curve at half-maximal effect; as to activity, negative = cell killing: % is scaled to controls: 0 for no effect and ±100 for the full control effect
In short: as §3

[20] = at 21.2 µM (top of the series), tumour line B
[21] = at 21.2 µM (top of the series), tumour line D
[22] = at 45.9 µM (top of the series), tumour line B
[23] = at 45.9 µM (top of the series), tumour line D
[24] = at 46 µM (top of the series), tumour line A

C[C@@H]1CN(C2CCC(C#N)(c3ccc(F)cc3)CC2)CC[C@]1(C(=O)O)c1ccccc1 (some centres not stated)
inactive: outcome [1] | Potency [2] | Potency [3] | Potency [4] | Potency [5] | Potency [6] | Potency [7] | Potency [8] | Potency [9] | Potency [10] | Potency [11] | Potency [12] | Potency [13] | Potency [14] | Potency [15] | activity, negative = cell killing [16, 20] -8.19% | activity, negative = cell killing [16, 21] -4.39%

COc1cc(CC#N)cc(OC)c1OC
inactive: Potency [2] | Potency [3] | Potency [4] | Potency [5] | Potency [6] | Potency [7] | Potency [8] | Potency [9] | Potency [10] | Potency [11] | Potency [12] | Potency [13] | Potency [14] | Potency [15]

CN(C)CCc1c[nH]c2ccc(O)cc12
inactive: outcome [1] inactive [at 92 µM] | Potency [4] | Potency [6] | Potency [7] | Potency [8] | Potency [9] | Potency [10] | Potency [11] | Potency [12] | Potency [13] | Potency [14] | Potency [15] | activity, negative = cell killing ([16]; at 91.6 µM (top of the series), tumour line B) -5.09% | activity, negative = cell killing ([16]; at 91.6 µM (top of the series), tumour line D) -23.3%
active: Potency [2] 53.4 µM

O=C1CN2CCOC2(c2ccccc2Cl)c2cc(Cl)ccc2N1 (configuration not stated)
inactive: outcome [1] | Potency [2] | Potency [3] | Potency [4] | Potency [5] | Potency [6] | Potency [7] | Potency [8] | Potency [9] | Potency [10] | Potency [11] | Potency [12] | Potency [13] | Potency [14] | Potency [15]

CC(Cc1ccccc1)NCCCCl (configuration not stated)
inactive: Potency [2] | Potency [3] | Potency [4] | Potency [5] | Potency [6] | Potency [7] | Potency [8] | Potency [9] | Potency [10] | Potency [11] | Potency [12] | Potency [13] | Potency [14] | Potency [15]

O=C(O)Cc1ccccc1
inactive: outcome [1] | Potency [2] | Potency [3] | Potency [4] | Potency [6] | Potency [7] | Potency [8] | Potency [9] | Potency [10] | Potency [12] | Potency [13] | Potency [14] | Potency [15] | activity, negative = cell killing [16, 22] -8.63% | activity, negative = cell killing [16, 23] -22.9% | activity, negative = cell killing [16, 24] -19.6%

COP(=S)(OC)Oc1ccc(Sc2ccc(OP(=S)(OC)OC)cc2)cc1
inactive: outcome [1] | Potency [2] | Potency [3] | Potency [4] | Potency [5] | Potency [6] | Potency [7] | Potency [8] | Potency [10] | Potency [11] | Potency [12] | Potency [13] | Potency [14] | Potency [15] | max response [17] 1.29% | outcome [18]

ClCCCN1CCN(c2cccc(Cl)c2)CC1
inactive: outcome [1] | Potency [2] | Potency [4] | Potency [6] | Potency [7] | Potency [8] | Potency [9] | Potency [10] | Potency [11] | Potency [12] | Potency [13] | Potency [14] | Potency [15]

O=C(O)c1nn(Cc2ccc(Cl)cc2Cl)c2ccccc12
inactive: outcome [1] | Potency [2] | Potency [3] | Potency [4] | Potency [5] | Potency [6] | Potency [7] | Potency [8] | Potency [9] | Potency [10] | Potency [12] | Potency [13] | Potency [14] | Potency [15] | activity, negative = cell killing [16, 22] -14.7% | activity, negative = cell killing [16, 24] -31.3%

CC(C)NCC(O)c1ccc(N)c(C#N)c1 (configuration not stated)
inactive: Potency [2] | Potency [3] | Potency [4] | Potency [5] | Potency [6] | Potency [7] | Potency [8] | Potency [9] | Potency [10] | Potency [11] | Potency [12] | Potency [13] | Potency [14] | Potency [15] | activity, negative = cell killing [16, 22] -10.3% | activity, negative = cell killing [16, 23] -5.78% | activity, negative = cell killing [16, 24] -34.1% | Potency [19]

CC(C(O)c1ccccc1)N(C)C/C=C/c1ccccc1 (configuration not stated)
inactive: Potency [2] | Potency [3] | Potency [4] | Potency [5] | Potency [6] | Potency [7] | Potency [8] | Potency [9] | Potency [10] | Potency [12] | Potency [13] | Potency [14] | Potency [15]

CN1C2CCC(C)(C)C1CC(OC(=O)C(O)(c1cccs1)c1cccs1)C2 (configuration not stated)
inactive: Potency [2] | Potency [3] | Potency [4] | Potency [5] | Potency [6] | Potency [7] | Potency [8] | Potency [9] | Potency [10] | Potency [12] | Potency [13] | Potency [14] | Potency [15]

C[N+]1(C)[C@@H]2CC[C@H]1CC(OC(=O)C(CO)c1ccccc1)C2 (some centres not stated)
inactive: Potency [2] | Potency [3] | Potency [4] | Potency [5] | Potency [6] | Potency [7] | Potency [8] | Potency [9] | Potency [10] | Potency [11] | Potency [12] | Potency [13] | Potency [14] | Potency [15] | activity, negative = cell killing [16, 20] -14.5% | activity, negative = cell killing [16, 21] -3.94% | activity, negative = cell killing ([16]; at 21.3 µM (top of the series), tumour line A) -14.4% | activity, negative = cell killing [16, 22] -1.41% | activity, negative = cell killing [16, 23] -16.2% | activity, negative = cell killing ([16]; at 46.1 µM (top of the series), tumour line C) -12.5% | Potency [19]

O=c1n(Cl)c(=O)n(Cl)c(=O)n1Cl
inactive: Potency [2] | Potency [3] | Potency [4] | Potency [5] | Potency [6] | Potency [7] | Potency [8] | Potency [9] | Potency [10] | Potency [11] | Potency [12] | Potency [13] | Potency [14] | Potency [15] | activity, negative = cell killing [16, 22] -0.787% | activity, negative = cell killing [16, 23] 7.38% | Potency [19] | max response [17] -5.15% | outcome [18]

CCN(CC)Cc1nccn1-c1ccc([N+](=O)[O-])cc1C(=O)c1ccccc1Cl
inactive: Potency [2] | Potency [3] | Potency [4] | Potency [5] | Potency [6] | Potency [7] | Potency [8] | Potency [9] | Potency [10] | Potency [13] | Potency [14] | Potency [15] | activity, negative = cell killing [16, 22] -21% | activity, negative = cell killing [16, 23] -13.7%
active: Potency ([16]; tumour line A) 31.6 µM

CCC(=O)OC1(c2ccccc2)CCN(C)CC1
inactive: Potency [2] | Potency [3] | Potency [4] | Potency [6] | Potency [7] | Potency [8] | Potency [9] | Potency [10] | Potency [11] | Potency [12] | Potency [13] | Potency [14] | Potency [15] | activity, negative = cell killing ([16]; at 108 µM (top of the series), tumour line B) -0.343% | activity, negative = cell killing ([16]; at 108 µM (top of the series), tumour line D) -13.5% | Potency [19]
active: Potency ([16]; tumour line A) 50.1 µM
